Source: PubChem BioAssay AID624405 (Broad Institute, 2012)
In all, about 1,900 compounds went through this assay and about 250 (13%) were called active. Inconclusive results (about 4%) are left out.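 Rule for the calls: active = fitted curve reaches 40% rescue activity at or below the top valid dose, in every test run; inconclusive = test runs disagree, some active and some inactive; inactive = every run misses the threshold or moves the wrong way.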 A selection follows. Entries with a potency or affinity are not part of this list.

Test: rescue of simvastatin-induced ATP loss – cell-based, C2C12 myotubes, ATP luminescence, cherry pick, dose response (AID 624405);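 note: myotubes are challenged with simvastatin at 10 µM to lower ATP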
Details: 48 h, scaled: DMSO wells 0, geranylgeraniol wells 100; series mostly up to 19.5 µM

Compound | outcome
Cc1c(C(=O)N2CCOCC2)oc2ccc(S(=O)(=O)N3CCCC3)cc12 | inactive
C[C@H]1CCCCO[C@@H](CN(C)C(=O)Nc2cccc3ccccc23)[C@@H](C)CN([C@@H](C)CO)C(=O)c2cc(NS(=O)(=O)c3ccc(Cl)cc3)ccc2O1 | inactive
C[C@@H]1CN([C@H](C)CO)C(=O)c2cc(C3=CCCCC3)cnc2O[C@@H]1CN(C)Cc1ccccc1F | inactive
Cc1noc(C)c1NC(=O)Nc1ccc2c(c1)C(=O)N([C@@H](C)CO)C[C@@H](C)[C@H](CN(C)S(=O)(=O)c1c(C)noc1C)OCCCC[C@@H](C)O2 | inactive
Nc1nnnn1NCc1cccc(OCc2ccccc2)c1 | inactive
COc1cc(CCC(=O)OCc2nnc(-c3ccccc3)o2)cc(OC)c1OC | inactive
Cc1ccc(N2C(N)=NC(N)=NC2(C)C)c(C)c1 | inactive
CCOC(=O)N1CCN(C(=O)c2ccc3c(=O)n(CCc4ccccc4)c(=O)[nH]c3c2)CC1 | inactive
CN1C(=O)c2cc(NS(=O)(=O)c3ccc(Cl)cc3)ccc2OC[C@@H]2O[C@@H](CC(=O)N3CCc4ccccc4C3)CC[C@H]21 | inactive
COc1cccc(C(=O)CN2C3=NCCCN3c3ccccc32)c1 | inactive
CCCCN1C(=O)NC(NC(C)=O)(C(F)(F)F)C1=O (stereo not drawn) | inactive
Cc1cccc(N=c2oc3cc(O)ccc3cc2C(N)=O)c1 | inactive
O=C(Cn1ncc2c3ccccc3n(Cc3cccc(Cl)c3)c2c1=O)NCC1CCCO1 (stereo not drawn) | inactive
O=c1c2ccccc2n(Cc2ccc(F)cc2)c(=O)n1C1CCCC1 | inactive
N#Cc1cc(-c2ccccc2)nnc1Sc1ccc(Cl)cc1 | inactive
COc1ccc(CN(Cc2cccn2C)C(=O)c2cc3cc(OC)ccc3[nH]2)cc1 | inactive
Cn1c(-c2ccc(F)cc2)cnc1NCc1ccc(F)cc1 | inactive
COc1cc(NC(=O)c2cccs2)c(C(=O)OCC(=O)NCc2ccco2)cc1OC | inactive
Cc1ccc(CNC(=O)CNS(=O)(=O)c2cccc3nsnc23)cc1 | inactive
COc1ccc(S(=O)(=O)Nc2ccc3c(c2)C(=O)N([C@H](C)CO)C[C@@H](C)[C@H](CN(C)S(=O)(=O)c2ccc(F)cc2)OCCCC[C@H](C)O3)cc1 | inactive
CNC[C@@H]1Oc2ccc(NS(=O)(=O)c3c(C)noc3C)cc2C(=O)N([C@@H](C)CO)C[C@@H]1C | inactive
Cc1nc(CSc2ccc(Cl)cc2)cc(N2CC(C)OC(C)C2)n1 (stereo not drawn) | inactive

Compound | outcome
CC1CC(C)CN(CCCNC(=O)c2ccc3c(c2)NC(=O)C(N2CCCCC2)S3)C1 (stereo not drawn) | inactive
O=C(Nc1cc(Br)ccc1O)c1cc(-c2cccs2)on1 | inactive
O=C(Nc1cccc(C(F)(F)F)c1)c1cc(-c2cccs2)on1 | inactive
Cc1ccc(NC(=O)c2cc(-c3cccs3)on2)cc1 | inactive
CC(=O)c1cccc(NC(=O)c2cc(-c3cccs3)on2)c1 | inactive
CCN(CCCNC(=O)C1CCC(=O)N1C(C)C)c1cccc(C)c1 (stereo not drawn) | inactive
Cc1noc(C)c1S(=O)(=O)Nc1ccc2c(c1)C(=O)N([C@@H](C)CO)C[C@H](C)[C@H](CN(C)Cc1ccc3c(c1)OCO3)O2 | inactive
O=C(Nc1ccccc1)Oc1cccc2cccnc12 | inactive
COc1ccc(S(=O)(=O)Nc2ccccc2C(=O)NC(C)(C)C)cc1OC | inactive
COc1ccccc1NS(=O)(=O)c1cccc(NC(=O)c2ccc3ccccc3n2)c1 | inactive
C#CCOC(=O)c1ccccc1C(=O)N(CC)CC | inactive
O=C(CCN1CCc2ccccc21)c1ccc2c(c1)OCCO2 | inactive
COc1ccc(C2CC(=O)Oc3c(C(CCN4CCCCC4)c4ccc(N(C)C)cc4)c(OC)cc(OC)c32)cc1 (stereo not drawn) | inactive
O=C(Nc1cnn(Cc2ccccc2)c1)c1cc2nc(-c3ccco3)cc(C(F)(F)F)n2n1 | inactive
COc1ccc(S(=O)(=O)Nc2cccc3c2O[C@H](CN(C)CC2CCCCC2)[C@H](C)CN([C@H](C)CO)C3=O)cc1 | inactive
Cc1cc(NC(=O)COC(=O)C2CCN(S(=O)(=O)c3c(Cl)cccc3Cl)CC2)no1 | inactive
N#Cc1ccc(-c2nnnn2-c2ccc3c(c2)OCO3)cc1 | inactive
COC(=O)c1ccccc1NC(=O)c1ccccc1OC | inactive
COc1ccccc1N(CC(=O)Nc1ccc2c(c1)OCCO2)S(C)(=O)=O | inactive
Cc1noc(C)c1S(=O)(=O)N1CCC(C(=O)N2CCN(c3ccccc3Cl)CC2)CC1 | inactive
C[C@@H]1CCCCO[C@H](CN(C)CC2CCCCC2)[C@@H](C)CN([C@H](C)CO)C(=O)c2cc(NC(=O)CCCN(C)C)ccc2O1 | inactive
